Measured values reported in PubChem BioAssay AID1159580 (chemical genetic matrix, 2015).
The campaign covered roughly 5,500 compounds. About 2,000 (36%) were called active. Another 18% or so got no clear call; they are omitted. No stated cut-off is given here; in the data, active means normalized growth mostly below about 0.91 (no sharp cut-off); inconclusive means no clear call, values can overlap the other calls; inactive means mostly above about 0.92. This is one part of the list.

Experiment: chemical genetic growth profiling, strain panel (AID 1159580);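 further: tested at 20 µM; growth read once vehicle control cultures reached saturation at 30 °C; 1 = growth at the plate median or of vehicle wells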
Conditions: growth OD

Measured: normalized growth

CC(C)c1c(O)c(-c2cc3c(c(C(C)C)c2O)CCC2C(C)(C)CCC[C@]32C)cc2c1CCC1C(C)(C)CCC[C@]21C (some centres not stated)
inactive: S. cerevisiae deletion strains, locus YJR075W, strain HOC1, stronger effect = lower value 1.01 | S. cerevisiae deletion strains, locus YKL009W, strain mrt4, stronger effect = lower value 1.06 | S. cerevisiae deletion strains, locus YKL068W, stronger effect = lower value 1.01 | S. cerevisiae deletion strains, locus YKL085W, strain MDH1 (second series), stronger effect = lower value 1.07 | S. cerevisiae deletion strains, locus YKL085W, strain MDH1, stronger effect = lower value 1.07 | S. cerevisiae deletion strains, locus YKL160W, strain elf1, stronger effect = lower value 0.984 | S. cerevisiae deletion strains, locus YKL190W, strain CNB1, stronger effect = lower value 1.01 | S. cerevisiae deletion strains, locus YKR001C, strain vps1, stronger effect = lower value 1.03 | S. cerevisiae deletion strains, locus YKR026C, strain gcn3, stronger effect = lower value 0.993 | S. cerevisiae deletion strains, locus YKR091W, strain srl3, stronger effect = lower value 0.971 | S. cerevisiae deletion strains, locus YLL001W, strain dnm1, stronger effect = lower value 1.01 | S. cerevisiae deletion strains, locus YLL026W, stronger effect = lower value 0.997 | S. cerevisiae deletion strains, locus YLL041C, strain sdh2, stronger effect = lower value 1.02 | S. cerevisiae deletion strains, locus YLR027C, strain aat2, stronger effect = lower value 0.983 | S. cerevisiae deletion strains, locus YLR039C, strain RIC1, stronger effect = lower value 1.07 | S. cerevisiae deletion strains, locus YLR058C, strain SHM2, stronger effect = lower value 1.02 | S. cerevisiae deletion strains, locus YLR102C, strain apc9, stronger effect = lower value 1.02 | S. cerevisiae deletion strains, locus YLR113W, strain HOG1, stronger effect = lower value 0.996 | S. cerevisiae deletion strains, locus YLR221C, strain rsa3, stronger effect = lower value 1.02 | S. cerevisiae deletion strains, locus YLR258W, strain gsy2, stronger effect = lower value 0.974 | S. cerevisiae deletion strains, locus YLR262C, strain YPT6 (second series), stronger effect = lower value 0.987 | S. cerevisiae deletion strains, locus YLR262C, strain YPT6, stronger effect = lower value 1.05 | S. cerevisiae deletion strains, locus YLR268W, strain sec22, stronger effect = lower value 1.01 | S. cerevisiae deletion strains, locus YLR320W, strain mms22, stronger effect = lower value 1.02 | S. cerevisiae deletion strains, locus YLR330W, strain CHS5, stronger effect = lower value 1.01 | S. cerevisiae deletion strains, locus YLR342W, strain FKS1 (second series), stronger effect = lower value 1.04 | S. cerevisiae deletion strains, locus YLR342W, strain FKS1, stronger effect = lower value 0.99 | S. cerevisiae deletion strains, locus YLR357W, strain rsc2, stronger effect = lower value 0.976 | S. cerevisiae deletion strains, locus YLR370C, strain arc18, stronger effect = lower value 0.982 | S. cerevisiae deletion strains, locus YLR371W, strain rom2, stronger effect = lower value 1.02 | S. cerevisiae deletion strains, locus YLR384C, strain iki3, stronger effect = lower value 0.972 | S. cerevisiae deletion strains, locus YLR418C, strain cdc73, stronger effect = lower value 1.01 | S. cerevisiae deletion strains, locus YML016C, strain PPZ1, stronger effect = lower value 1.02 | S. cerevisiae deletion strains, locus YML032C, strain rad52, stronger effect = lower value 1.03 | S. cerevisiae deletion strains, locus YML120C, strain ndi1, stronger effect = lower value 1 | S. cerevisiae deletion strains, locus YML124C, strain tub3, stronger effect = lower value 1.01 | S. cerevisiae deletion strains, locus YMR058W, strain fet3, stronger effect = lower value 0.982 | S. cerevisiae deletion strains, locus YMR078C, strain ctf18, stronger effect = lower value 1.01 | S. cerevisiae deletion strains, locus YMR125W, strain sto1, stronger effect = lower value 0.968 | S. cerevisiae deletion strains, locus YMR129W, stronger effect = lower value 0.98 | S. cerevisiae deletion strains, locus YMR205C, strain PFK2, stronger effect = lower value 0.973 | S. cerevisiae deletion strains, locus YMR223W, strain ubp8, stronger effect = lower value 1.03 | S. cerevisiae deletion strains, locus YMR231W, strain pep5, stronger effect = lower value 1.04 | S. cerevisiae deletion strains, locus YMR263W, strain SAP30, stronger effect = lower value 1.02 | S. cerevisiae deletion strains, locus YMR307W, strain GAS1, stronger effect = lower value 1.03 | S. cerevisiae deletion strains, locus YNL067W, strain RPL9B, stronger effect = lower value 1.02 | S. cerevisiae deletion strains, locus YNL071W, strain lat1, stronger effect = lower value 0.995 | S. cerevisiae deletion strains, locus YNL128W, strain TEP1, stronger effect = lower value 1.01 | S. cerevisiae deletion strains, locus YNL153C, strain GIM3, stronger effect = lower value 0.998 | S. cerevisiae deletion strains, locus YNL183C, strain NPR1, stronger effect = lower value 0.946 | S. cerevisiae deletion strains, locus YNL209W, strain ssb2, stronger effect = lower value 0.986 | S. cerevisiae deletion strains, locus YNL233W, strain BNI4, stronger effect = lower value 0.999 | S. cerevisiae deletion strains, locus YNL248C, strain rpa49, stronger effect = lower value 0.953 | S. cerevisiae deletion strains, locus YNL250W, strain rad50, stronger effect = lower value 1.02 | S. cerevisiae deletion strains, locus YNL271C, strain bni1, stronger effect = lower value 1.03 | S. cerevisiae deletion strains, locus YNL298W, strain CLA4, stronger effect = lower value 1.03 | S. cerevisiae deletion strains, locus YNL307C, strain MCK1, stronger effect = lower value 1.04 | S. cerevisiae deletion strains, locus YNL322C, strain KRE1 (second series), stronger effect = lower value 0.963 | S. cerevisiae deletion strains, locus YNL322C, strain KRE1, stronger effect = lower value 1.02 | S. cerevisiae deletion strains, locus YNR049C, strain mso1, stronger effect = lower value 0.963 | S. cerevisiae deletion strains, locus YNR052C, strain pop2, stronger effect = lower value 1.02 | S. cerevisiae deletion strains, locus YOL006C, strain TOP1, stronger effect = lower value 1.06 | S. cerevisiae deletion strains, locus YOL012C, strain htz1 0.995 | S. cerevisiae deletion strains, locus YOL147C, strain pex11, stronger effect = lower value 1.01 | S. cerevisiae deletion strains, locus YOR001W, strain rrp6, stronger effect = lower value 1.02 | S. cerevisiae deletion strains, locus YOR061W, strain CKA2, stronger effect = lower value 1.02 | S. cerevisiae deletion strains, locus YOR069W, strain VPS5, stronger effect = lower value 1.01 | S. cerevisiae deletion strains, locus YOR070C, strain gyp1, stronger effect = lower value 0.989 | S. cerevisiae deletion strains, locus YOR080W, strain dia2, stronger effect = lower value 0.953 | S. cerevisiae deletion strains, locus YOR083W, strain WHI5, stronger effect = lower value 0.997 | S. cerevisiae deletion strains, locus YOR106W, strain vam3, stronger effect = lower value 0.985 | S. cerevisiae deletion strains, locus YOR136W, strain idh2, stronger effect = lower value 1.01 | S. cerevisiae deletion strains, locus YOR144C, strain elg1, stronger effect = lower value 1.01 | S. cerevisiae deletion strains, locus YOR184W, strain ser1, stronger effect = lower value 1.04 | S. cerevisiae deletion strains, locus YOR231W, strain MKK1, stronger effect = lower value 0.958 | S. cerevisiae deletion strains, locus YOR265W, strain rbl2, stronger effect = lower value 1 | S. cerevisiae deletion strains, locus YOR270C, strain vph1, stronger effect = lower value 1 | S. cerevisiae deletion strains, locus YOR290C, strain snf2, stronger effect = lower value 0.957 | S. cerevisiae deletion strains, locus YOR316C, strain cot1, stronger effect = lower value 1.02 | S. cerevisiae deletion strains, locus YPL051W, strain arl3, stronger effect = lower value 0.999 | S. cerevisiae deletion strains, locus YPL055C, strain LGE1, stronger effect = lower value 1.02 | S. cerevisiae deletion strains, locus YPL078C, strain atp4, stronger effect = lower value 0.986 | S. cerevisiae deletion strains, locus YPL106C, strain sse1, stronger effect = lower value 0.948 | S. cerevisiae deletion strains, locus YPL240C, strain hsp82, stronger effect = lower value 0.996 | S. cerevisiae deletion strains, locus YPL241C, strain CIN2, stronger effect = lower value 1.02 | S. cerevisiae deletion strains, locus YPL256C, strain CLN2, stronger effect = lower value 0.949 | S. cerevisiae deletion strains, locus YPR119W, strain clb2, stronger effect = lower value 1.01 | S. cerevisiae deletion strains, locus YPR141C, strain kar3, stronger effect = lower value 1.02 | S. cerevisiae deletion strains, locus YPR163C, strain tif3, stronger effect = lower value 1.01 | S. cerevisiae deletion strains, locus YPR167C, strain met16, stronger effect = lower value 1.02 | S. cerevisiae deletion strains, strain wtn01, stronger effect = lower value 1.02 | S. cerevisiae strains, strain wild type, stronger effect = lower value 1.02
